From ChEMBL document CHEMBL3988442, “University of Dundee, Small-Polar-MMV Screening Library” (2021)
The campaign covered roughly 38,000 compounds. About 1,200 (3.2%) showed an effect of 50% or more. The median lay at about -58%. What follows is part of a selection rich in strong results, with near analogues and random picks from the rest.

Test system: Plasmodium falciparum
Assay: Calibr Malaria Delayed Death Assay SOP
Assay type: functional, organism-based
Parameters: scale not given: in the data most compounds retested in dose-response had high values
Conditions: concentration 4.99e-06 (unit not given; other assays of the set use mol/L)

Row | SMILES | Percent Effect
1 | CC(NCC(=O)Nc1ccc(N2CCCCCC2)cc1)c1cccs1 (stereo unspecified) | 21.94%
2 | c1cncc(-c2nc3c(c(NCC4(c5ccncc5)CC4)n2)CCC3)c1 | -35.93%
3 | CCN1CCC(CNCc2cc(OC)ccc2OC)C1 (stereo unspecified) | 56.22%
4 | Cc1cc(C)cc(NC(=O)CC2CN(Cc3ccccc3)CCO2)c1 (stereo unspecified) | -128.2%
5 | CC(C)(C)OC(=O)NC1CCCN(Cc2cccs2)C1 (stereo unspecified) | 25.55%
6 | O=C(CN1CCCC1c1nc2cc(F)ccc2[nH]1)NCc1ccccn1 (stereo unspecified) | -65.25%
7 | CCc1cnc(CN(C)C2CCN(CCCS(=O)(=O)NC)C2)o1 (stereo unspecified) | -85.83%
8 | O=S(=O)(c1cc2ccccc2o1)N1CCCC1 | -30.68%
9 | O=S(=O)(NCCCn1cccn1)c1ccc2c(c1)CCC2 | -131.9%
10 | Cc1ccccc1CS(=O)(=O)CC(=O)N(C)Cc1cccc(F)c1 | -13.79%
11 | COc1cc(C(=O)NC(C)c2cccs2)cc2c1OCCO2 (stereo unspecified) | 13.73%
12 | CN(Cc1cccnc1)CC1CC12CCCC2 (stereo unspecified) | -51.15%
13 | Cc1c[nH]c(CN(C)C(=O)C(C)(C)NC(=O)c2cccs2)n1 | -87.6%
14 | N#Cc1c(SCCN2CCOCC2)sc2c(O)cc(O)nc12 | 20.53%
15 | Cn1cc(CN(C(=O)c2ccc3ncsc3c2)C2CC2)cn1 | -137%
16 | CCC[C@H]1CN(c2nc(CO)cs2)C[C@@H]1NC(=O)C1(COC)CC1 | 71.28%
17 | COCCN1CCCC1c1cccc2c1OCCO2 (stereo unspecified) | -6.29%
18 | COCCN(C)C[C@@H]1CCC[C@@H]2CN(Cc3ccc(OC)nc3)C[C@@H]21.O=C(O)C(F)(F)F.O=C(O)C(F)(F)F | 78.92%
19 | N#Cc1cccc(CS(=O)(=O)NCC(O)Cc2ccccc2)c1 (stereo unspecified) | -10.83%
20 | O=C(NCCSc1ccccc1F)NCc1cccnc1 | -28.43%
21 | CN(Cc1cccc(F)c1)C(=O)CS(=O)(=O)Cc1c(Cl)cccc1Cl | 82.58%
22 | O=C(c1ccnnc1)N1CCc2onc(Cn3cccn3)c2C1 | -67.89%
23 | Cc1ccc(O)c(CNC2CCc3nc(C)nn3C2)n1 (stereo unspecified) | -50.72%
24 | Cn1ccnc1-c1ccc(NCc2cn3c(n2)SCC3)nn1 | -229.6%

Row | SMILES | Percent Effect
25 | c1cc(-c2cn[nH]c2)ccc1CN1CCCCC1 | -42.56%
26 | Cc1cccc(CN2C[C@H]3CCC[C@@]3(COCc3csc(C)n3)C2)n1.O=C(O)C(F)(F)F.O=C(O)C(F)(F)F | 81.41%
27 | CCN(c1ccsc1C(=O)N1CCSCC1)S(=O)(=O)c1ccc(Cl)cc1 | -33.89%
28 | CCN(CC)C(CNS(=O)(=O)c1ccc(C(N)=O)cc1)c1ccco1 (stereo unspecified) | -82.08%
29 | O=C(Cc1ccccn1)N1C[C@H]2CN(Cc3ccccn3)C[C@H]2C1 | -76.72%
30 | CN(Cc1ccco1)[C@@H]1CN(Cc2cccs2)C[C@@H]2CCCO[C@@H]21.O=C(O)C(F)(F)F.O=C(O)C(F)(F)F | 64.28%
31 | Cc1nn(C)c(Cl)c1C1CCCN1C(=O)c1ccnn1C (stereo unspecified) | -125.5%
32 | COc1ccc(CN2CC(=O)N(c3ccc(C)cc3)CC2C)cc1O (stereo unspecified) | -98.66%
33 | O=C1CC2(CCN(CC3CC3)CC2)CN1Cc1cc(F)cc(F)c1 | 9.433%
34 | CC(C)CN(C(=O)Nc1cccnc1)C1CC1 | -3.552%
35 | CN(Cc1ccoc1)C(=O)C1(Oc2ccc(Cl)cc2)CCNCC1 | 67.21%
36 | O=C(Nc1nnc[nH]1)C(c1cccc(F)c1)N1CCOCC1 (stereo unspecified) | -17.23%
37 | Fc1ccccc1C1NCCc2cc3c(cc21)OCCO3 (stereo unspecified) | -25.34%
38 | CC(=O)Nc1ccc(-n2ccc3nc(N4CCCC4)ncc3c2=O)cc1 | -5.195%
39 | CCc1ccc2nc(NCCOCCO)cc(C)c2c1 | -140.8%
40 | CN1CCN(c2ccccc2CNC(=O)Cc2ccccc2F)CC1 | 75.84%
41 | CC(C)CN1CCCC1c1ccc(C(=O)Nc2cc[nH]n2)s1 (stereo unspecified) | 42.59%
42 | CN1CCC2(CC1)C(=O)N(C)c1ccc(F)cc12.Cl | -104.9%
43 | CC(C)N1C[C@@H](CO)[C@H](c2ccccc2)S1(=O)=O | -2.146%
44 | NCc1n[nH]c(-c2cccc(F)c2)n1 | -72.36%
45 | CCN1CCCN(S(=O)(=O)c2cc3ccccc3o2)CC1 | 83.88%
46 | O=C(COc1coc(CN2CCCCC2)cc1=O)Nc1cccc(Cl)c1 | -36.85%
47 | CCSc1nc2ccccc2c(=O)n1OCC(=O)OC | -35.88%
48 | Cn1ncc2c1CCCC2NCc1cccc(OC2CCCC2)c1 (stereo unspecified) | 2.699%

Row | SMILES | Percent Effect
49 | COc1cc(OC)c(CNC(=O)NCc2ccc(C#N)cc2)c(OC)c1 | -15.69%
50 | COc1ncc(C2(O)CCN(Cc3cccc(F)c3F)CC2)c(OC)n1.Cl | -65.3%
51 | CNS(=O)(=O)c1cccc(C(C)NCc2ccc(F)cc2F)c1 (stereo unspecified) | -6.511%
52 | Clc1ccc(N2CCC(C3CCN(Cc4cccnc4)CC3)C2)nc1 (stereo unspecified) | 9.118%
53 | Cc1cccc(C)c1OC1CN(C(=O)C2CC(=O)N(C(C)(C)C)C2)C1 (stereo unspecified) | -9.651%
54 | Cc1cc(C)c2nc(CN3CC[C@@H](O)C3)cc(O)c2c1 | -11.32%
55 | CN(CC1CCN(CCO)CC1)CC(O)c1ccc(F)cc1 (stereo unspecified) | 68.91%
56 | O=C(CCn1ccccc1=O)N1CCCC(COc2ccc(F)cc2)C1 (stereo unspecified) | -62.32%
57 | CN(C)CC(=O)N1CCC2(CCc3cc(-c4cccnc4)ccc32)CC1.O=C(O)C(F)(F)F.O=C(O)C(F)(F)F | 79.5%
58 | CCc1ncnc2c1CCN(S(=O)(=O)CC)CC2 | -41.95%
59 | CC(Cc1ccccc1F)C(=O)Nc1cccc(OCC(N)=O)c1 (stereo unspecified) | -53.66%
60 | Cn1c(C2CC2)nc2c1CCN(CCOc1ccccc1C#N)C2 | -3.674%
61 | Cc1ccc2c(c1)OCCCC2NC1CCN(C)CC1 (stereo unspecified) | 47.45%
62 | COc1cc(C)c(S(=O)(=O)CC(=O)N(C)C2CC2)cc1OC | -72.85%
63 | CNC(=O)CCc1cc(C2CCNCC2)nc(C)n1.Cl.Cl | -15.84%
64 | Cc1nc(N2CCN(C)CC2)ncc1C(=O)N1CCCCCC1 | -28.58%
65 | O=C(CCc1cc2n(n1)CCCN(CCc1ccccc1)C2)NC1CC1 | -74.1%
66 | CSc1ccc(-c2nc(CN3CCC(CN)C3)c(C)o2)cc1 (stereo unspecified) | 88.32%
67 | Cc1cccc(CN2CCn3c(C(=O)N(C)C)cnc3C2)c1 | -123.8%
68 | Fc1ccccc1Sc1ccccc1CNC1=NCCN1.I | 76.79%
69 | O=C1CC(c2ccncc2)c2c(sc3c2CCCC3)N1 (stereo unspecified) | 55.71%
70 | COc1ccc(C(=O)C2CCCN(Cc3ccncc3)C2)c(OC)c1 (stereo unspecified) | -20.34%
71 | CN1CCNC(=O)C1CC(=O)NCCc1cnn(-c2ccccc2)c1 (stereo unspecified) | -54.63%
72 | O=C(c1cc2c(F)cccc2[nH]1)N1CCC(Nc2cccnn2)CC1 | -107.1%

Row | SMILES | Percent Effect
73 | COCCN1CCC2(CC1)CC(OCC1CC1)c1ccc(C)cc12 (stereo unspecified) | 40.12%
74 | C[C@]1(O)CN(Cc2cccc(C(=O)O)c2)CC[C@@H]1Oc1cccc(F)c1 | -94.06%
75 | c1coc(CN2CCO[C@@]3(CCC[C@@H]3COCc3nccs3)C2)c1 | 10.79%
76 | COC(=O)CC(NC(=O)c1cc(OC)c2c(c1)OCCO2)c1cccs1 (stereo unspecified) | -83.17%
77 | NC(=O)C1(c2cnccn2)CCCN1Cc1ccccn1 (stereo unspecified) | -37.82%
78 | NC(=O)CCN(CC(=O)NCc1ccccn1)c1ccc(F)cc1 | -98.56%
79 | CC(C)N1CCC2(CC1)CC(=O)N(Cc1cc(F)cc(F)c1)C2 | 31.53%
80 | CCc1nc(C(=O)N2CCOCC2)nn1-c1ccccc1Cl | -27.32%
81 | Cc1nc(CNC(=O)NC(C)c2ccc3c(c2)OCCO3)cs1 (stereo unspecified) | -69.15%
82 | Cc1cc(CNC(=O)NCC(O)c2cccc(C(F)(F)F)c2)no1 (stereo unspecified) | -35.43%
83 | Cc1cc(N2CCCC3(CN(C)C(=O)O3)C2)c2cc3c(cc2n1)OCO3 (stereo unspecified) | -65%
84 | CC(C)N1CCCC2(CCN(c3nccc(C(F)(F)F)n3)C2)C1=O (stereo unspecified) | -74.1%
85 | C[C@@H]1CN(Cc2c[nH]c(CC3CCCC3)n2)CC[C@]1(C)O | -135.8%
86 | CN(Cc1ccco1)C[C@H]1OC[C@@H]2CCN(Cc3nccs3)C[C@@H]21 | 9.527%
87 | CC(C)n1cc(N2CC(C(=O)N3CCN(C)CC3)CC2=O)cn1 (stereo unspecified) | -61.38%
88 | COc1ccc(OC)c(NC(=O)c2cc3c([nH]c2=O)CCCC3=O)c1 | -53.3%
89 | Fc1ccc(CC2CCN(Cc3nccs3)CC2)cc1 | 0.00383%
90 | O=C(O)C(F)(F)F.O=C(O)C(F)(F)F.O=C(O)C(F)(F)F.c1cc(CN2CCCC23CCCN(Cc2ccoc2)C3)ccn1 (stereo unspecified) | -115.9%
91 | c1cc(N2CCC3(COCc4cnc(NCC5CC5)nc43)C2)ncn1 (stereo unspecified) | -14.49%
92 | COCCc1nnc(NC(=O)CCCc2ccccc2)o1 | -177.1%
93 | Cc1c(C(=O)NCC(C)(C)S(C)(=O)=O)cccc1-c1ccccn1 | -72.33%
94 | CN1CCO[C@@H]2CN(S(=O)(=O)c3ccccc3F)CC[C@@H]2C1.O=C(O)C(F)(F)F | 48.77%
95 | NC(=O)NC(=O)CCN1CCN(c2nccs2)CC1 | -12.95%
96 | COc1ncc(C(=O)N2CCC(c3nc(C)n4ccsc34)CC2)cn1 | -121.9%
